Our source for the growth inhibition values is PubChem BioAssay (NCI).

Assay [1] is described as follows: NCI Yeast Anticancer Drug Screen. Data for the rad50 strain (AID 155).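 Also: 0% = growth of vehicle-only cultures of the same strain.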 As to conditions: S. cerevisiae rad50 strain growth inhibition; at 50.0 µM; active compounds read high. The procedure, abridged:
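Readout: growth inhibition relative to vehicle-treated cultures. Compound exposure was carried out in a genetically defined yeast strain deficient in DNA damage repair.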

A short description of assay [2]: NCI Yeast Anticancer Drug Screen. Data for the mec2-1 strain (AID 157). As to conditions: S. cerevisiae mec2-1 strain, at 50.0 µM, active compounds read high. An outline of the steps: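 Each compound was tested on mec2-1 yeast, a strain altered in DNA damage repair or cell cycle control. Growth inhibition is reported relative to vehicle.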
The nature of assay [3]: NCI Yeast Anticancer Drug Screen. Data for the sgs1 mgt1 strain (AID 161).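 Also: 0% = growth of cultures given vehicle only.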 To be noted: S. cerevisiae sgs1 mgt1 strain, at 50.0 µM, active compounds read high. An outline of the steps: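 Test agents were incubated with a DNA-repair-mutant yeast strain. Growth was then read and compared against vehicle-treated controls.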
A short description of assay [4]: NCI Yeast Anticancer Drug Screen. Data for the cln2 rad14 strain (AID 165).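 Also: 0% = growth equal to vehicle treated cultures.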 To be noted: S. cerevisiae cln2 rad14 strain, at 50.0 µM, active compounds read high. An outline of the steps:
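Test compounds were added to cln2 rad14 yeast cultures; inhibition of growth was then determined by comparison with vehicle treatment.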

A short description of assay [5]: NCI Yeast Anticancer Drug Screen. Data for the bub3 strain (AID 167). As to conditions: S. cerevisiae bub3 mutant strain, at 50.0 µM, active compounds read high. The procedure, abridged:
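Readout: yeast growth inhibition, expressed relative to vehicle-only wells. The test organism is a mutant strain from a panel with lesions in DNA repair or checkpoint genes.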

A short description of assay [6]: NCI Yeast Anticancer Drug Screen. Data for the mlh1 rad18 strain (AID 175). As to conditions: S. cerevisiae mlh1 rad18 strain growth inhibition; at 50.0 µM; active compounds read high. An outline of the steps: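 Inhibition values reflect reduced growth of mutant yeast versus vehicle-treated controls following compound exposure; the mutations affect DNA damage repair.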

This is part of a sample that, as a whole, favours compounds with a hit. Of some 79,000 tested, about 15% had one in any assay. Values without a mark were called inactive. The source made the active and inactive calls. Rule as the data show it: active = growth inhibition above about 70%; inactive = the rest.

With `CCCCN(CCCC)C(=O)C(=O)C(C)C(=O)CC` (stereo unspecified), the growth inhibition in assay [1] is -3.6%; in assay [2], -2.75%; in assay [3] it was 14.7%; in assay [4], -1.05%; in assay [5] it was 12.3%; in assay [6], 25.7%.
With `CCCCCCCCCCCCS(=O)(=O)CC(=O)O`, the growth inhibition in assay [1] was -8.65%; in assay [2], 7.9%; in assay [3] it was 8.15%; in assay [4], -84.2%; in assay [5], 29.4%; in assay [6], 9.05%.
`CC(=O)OCC(=O)C1(C)CCC2(C)CCC3(C)C(=CC(=O)C4C5(C)CCC(=O)C(C)(C)C5CCC43C)C2C1` (stereo unspecified): the growth inhibition in assay [1] was -2.95%; in assay [2] it was -30.8%; in assay [3] it was 2.7%; in assay [4], -2.25%; in assay [5], 13.7%; in assay [6], 15.4%.
Turning to `Cc1cc2[nH]c(=O)c(=O)[nH]c2cc1C`, the growth inhibition in assay [1] is 0.35%; in assay [2], 4.05%; in assay [3] it was 7.15%; in assay [4], 17.7%; in assay [5], -0.95%; in assay [6] it was 2.55%.
Turning to `Oc1c(Cl)cc(Cl)cc1C1Nc2ccccc2-n2cccc21` (stereo unspecified), the growth inhibition is -5.2% in assay [1]; -11.8% in assay [2]; 0.4% in assay [3]; 8.95% in assay [4]; 9.25% in assay [5]; 8.2% in assay [6].
In the case of `COc1ccc(C(=Nc2ccc(C)cc2)c2ccccc2)cc1`, the growth inhibition in assay [1] was -2.1%; in assay [2], 7.2%; in assay [3], -6.05%; in assay [4], -43.6%; in assay [5] it was -9.1%; in assay [6], -15.6%.
Take `CC1(C)OC2C(C(=O)O)OC(n3cnc4c(N)ncnc43)C2O1` (stereo unspecified): the growth inhibition in assay [1] was -3.35%; in assay [2], -12.2%; in assay [3] it was -9.7%; in assay [4], -2.05%; in assay [5], -21.6%; in assay [6] it was -0.7%.
As for `COC(=O)N/N=C/c1c[nH]c2ccccc12`, the growth inhibition in assay [1] was -5.15%; in assay [2], -17.6%; in assay [3] it was -9.65%; in assay [4], -97%; in assay [5], -17.4%; in assay [6], -24.6%.
In the case of `COC1=CC(=O)c2nc3ccccc3c3ccnc1c23`, the growth inhibition in assay [1] was 87% (active); in assay [2], 76.1% (active); in assay [3], 83.2% (active); in assay [4], 51.2%; in assay [5], 87.3% (active); in assay [6], 87.2% (active).
As to `CCOC(=O)Cn1ccc[n+]1CC(=O)c1ccccc1`, the growth inhibition in assay [1] was -14.9%; in assay [2], 7.9%; in assay [3], 17.4%; in assay [4], -16.2%; in assay [5], -15.4%; in assay [6], -3.1%.
Consider `CN(C)CCCSc1nc2ccccc2[nH]1`, for which the growth inhibition was -7.85% in assay [1]; -13.8% in assay [2]; -20.6% in assay [3]; 0.75% in assay [4]; 7.1% in assay [5]; -6.6% in assay [6].
Turning to `CC(=O)NNc1nc(C)c(C(/C=C/c2ccc([N+](=O)[O-])cc2)=N/NC(N)=O)s1`, the growth inhibition in assay [1] is 23.6%; in assay [2], -12.7%; in assay [3], 24.2%; in assay [4], 16.6%; in assay [5], 8.75%; in assay [6], 10.3%.
With `O=C1[C@@H]2[C@@H](c3ccccc3)[C@]2(Cl)C(=O)[C@H]2[C@H](c3ccccc3)[C@@]12Cl`, the growth inhibition in assay [1] was 6.9%; in assay [2], 4.15%; in assay [3], 1.1%; in assay [4], 8.75%; in assay [5], 3.8%; in assay [6], 32.8%.
Regarding `Cc1cc(=O)[nH]c(NN2C(Cl)C(=O)C2c2cccc(Cl)c2)n1` (stereo unspecified), the growth inhibition is -5.85% in assay [1]; -34.1% in assay [2]; -9.4% in assay [3]; 2.6% in assay [4]; -10.5% in assay [5]; -33% in assay [6].
Regarding `COC(=O)c1ccc(CSc2ccccc2NC(=S)Nc2cccc(SC)c2)o1`, the growth inhibition is -15.2% in assay [1]; -38.8% in assay [2]; -18.6% in assay [3]; 5.9% in assay [4]; -31.9% in assay [5]; -26.6% in assay [6].
With `Cn1c(=O)c2c(nc(Cl)n2Cc2ccccc2)n(C)c1=O`, the growth inhibition in assay [1] was -39.8%; in assay [2], 5.1%; in assay [3] it was -14.6%; in assay [4], 23.6%; in assay [5], 0.8%; in assay [6], 21.4%.
`COC(=O)c1[nH]c(=O)c(C#N)c(C(=O)OC)c1-c1ccc(F)cc1`: the growth inhibition was -4.55% in assay [1]; -24.5% in assay [2]; -15.4% in assay [3]; -2% in assay [4]; -21.2% in assay [5]; -0.05% in assay [6].
Turning to `COc1ccc(C(=O)C2CC(=O)NC2=O)cc1` (stereo unspecified), the growth inhibition in assay [1] was -11.6%; in assay [2], -5.95%; in assay [3], -1.8%; in assay [4], -38.5%; in assay [5], -0.7%; in assay [6], -0.4%.
With `Nc1ccc2[nH]cc(CCC(=O)O)c2c1`, the growth inhibition in assay [1] was -11.8%; in assay [2] it was -6.95%; in assay [3], -4.45%; in assay [4], -11.6%; in assay [5] it was -60.6%; in assay [6] it was 18.5%.
Take `CN(C)CCSSCCN(C)C`: the growth inhibition in assay [1] was -7.55%; in assay [2], -5.65%; in assay [3] it was -13.6%; in assay [4] it was -14.1%; in assay [5], -2.55%; in assay [6], -3.55%.
With `CCOC(=O)C(Cc1cn(S(=O)(=O)c2ccc(C)cc2)cn1)P(=O)(OCC)OCC` (stereo unspecified), the growth inhibition in assay [1] was -34.5%; in assay [2] it was -4.45%; in assay [3] it was -13.4%; in assay [4] it was 14.2%; in assay [5] it was -16.7%; in assay [6] it was -14.3%.
